The text below walks through data of PubChem BioAssay (NCI).

Structures are written as SMILES. About 83,000 compounds went through this panel and 20% of them were active in at least one assay; those are over-represented in the sample as a whole.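 Single-concentration screen, 48 h exposure, 96-well plates. Endpoint: percent growth. Below 10 = active.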 Unmarked numbers belong to inactive results. The source made the active and inactive calls.

Common to all, as to assay: NCI-60 one-dose screen, 48 h (100 = growth as untreated, 0 = no growth, -100 = all killed)
What all share (settings): 10 µM unless noted

The subject of test [1] is SK-MEL-2 melanoma.
Test [2] deals with EKVX NSCLC.
In test [3] the test system is SN12C renal.
For test [4], the system named is UO-31 renal.
For test [5], the system named is TK-10 renal.
For test [6], the system named is ACHN renal.
The test system of test [7] is CAKI-1 renal.
For test [8], the system named is A498 renal.
The test system of test [9] is CCRF-CEM leukemia.
Test [10] relates to MOLT-4 leukemia.
Test [11] relates to SR leukemia.
In test [12] the test system is OVCAR-8 ovarian.
Test [13] relates to OVCAR-5 ovarian.
Test [14] concerns OVCAR-4 ovarian.
Test [15] has as its system SK-OV-3 ovarian.
Test [16] concerns IGROV1 ovarian.
Test [17] concerns HS 578T breast.
For test [18], the system named is NCI/ADR-RES ovarian.
The test system of test [19] is OVCAR-3 ovarian.

Turning to `CCOC(=O)C1C(=O)C=C(c2ccccc2)CC1c1sc(N(C)Cc2ccccc2)nc1Cl` (stereo not given), the growth is 84.4% in test [1]; 87.9% in test [2]; 94.3% in test [3]; 76.1% in test [4]; 107% in test [5]; 95.3% in test [6]. The growth in test [7] was 68.7%; in [8] it was 107%; in [9], 84%; in test [10], 71.1%; in [11], 81.4%; in [12] it was 89.2%. Besides, the growth was 107% in test [13]; 90.7% in test [14]; 87.4% in [15]; 110% in [16]; 76.2% in [17]; 94.6% in test [18].
In the case of `CCCCCCCC/C=C/CCCCCCCC1=NC(C)(C)CN1C(C)C`, the growth is -63.9% (active) in test [1]; 10.6% in test [2]; 16.8% in test [3]; -17.4% (active) in [4]; -14.8% (active) in [5]; -78.3% (active) in [6]. The growth is 31.2% in test [7]; 65.7% in test [8]; -43.4% (active) in test [9]; -63.2% (active) in [10]; -46.7% (active) in test [11]; -20.8% (active) in [12]. In addition, the growth is 58.1% in test [13]; 18.9% in [14]; 55.4% in test [15]; -29.9% (active) in [16]; -55.7% (active) in test [19]; 6.92% (active) in [17]. For the same molecule, in test [18], the growth is -6.48% (active).
For the molecule `Clc1ccc(-c2cnc3nonc3n2)s1`, the growth in test [1] is 93.6%; in [2], 107%; in [3], 92.6%; in [4], 64%; in test [5] it was 103%; in test [6], 81.9%. The growth was 94.1% in test [7]; 93.9% in test [8]; 11.3% in test [9]; 47.2% in [10]; 38.4% in [11]; 67.3% in test [12]. Besides, the growth was 91.5% in test [13]; 89.9% in test [14]; 98.1% in [15]; 71.3% in test [16]; 23.1% in test [19]; 90.3% in test [17]. For the same molecule, in test [18], the growth was 98.5%.
In the case of `CCN1C(=O)N(CC)C2C1N=C(SC)N2/N=C/C=C/c1ccccc1OC` (stereo not given), the growth in test [1] was 26.5%; in [2] it was 23.4%; in test [3], 26.5%; in [4], 41.8%; in test [5], 46.8%; in test [6], 23.2%. For the same molecule, the growth in test [7] was 25%; in test [8] it was 15.1%; in [9], 12.5%; in test [10], 14.7%; in test [11] it was 13.3%; in [12], 10.9%. Further, the growth is 37.2% in [13]; 50.5% in test [14]; 18.9% in [15]; 22.2% in test [16]; -18.9% (active) in [19]; 59.2% in test [17]. The growth in test [18] was -0.869% (active).
Regarding `Fc1cc(-c2cnc3nonc3n2)c(Cl)cc1Cl`, the growth was 102% in [1]; 102% in test [2]; 91.8% in [3]; -28.3% (active) in [4]; 72.4% in test [5]; 18.1% in [6]. Besides, the growth in test [7] is 85%; in [8], 95.7%; in test [9], -12.7% (active); in test [10], 20.2%; in test [11], 86.5%; in test [12], 97.3%. Also, the growth was 88.6% in test [13]; 59.6% in test [14]; 98.5% in test [15]; 77% in [16]; 10.3% in test [19]; 111% in test [17]. Moreover, the growth in test [18] is 102%.
As to `O=S(=O)(Cc1ccc(Cl)cc1Cl)c1ccc(Cl)cc1`, the growth is 31.1% in [1]; 63.4% in test [2]; 49.4% in [3]; 46.2% in test [4]; 32.6% in test [5]; 55.7% in [6]. The growth in test [7] is 38.1%; in test [8], 42.5%; in test [9], 10.8%; in [10], 33.3%; in test [11], 24.3%; in [12], 31.9%. In addition, the growth in [14] was 69.5%; in test [15], 9.24% (active); in test [16], 36.1%; in test [19] it was 1.54% (active); in test [17], 63.3%; in [18], -8.57% (active).
As for `O=c1c2cc(Br)cc(Br)c2nc(-c2ccc(Cl)cc2)n1/N=C\c1ccccc1F`, the growth in test [1] was 78.4%; in [2], 63.7%; in test [3], 58.2%; in [4], 21.6%; in test [5] it was 33.1%; in [6], 26.4%. Moreover, the growth was 27% in test [7]; 85.6% in test [8]; 71.7% in test [9]; 74% in test [10]; 81% in [11]; 47% in test [12]. Also, the growth is 64.8% in test [13]; -9.05% (active) in [14]; 49.6% in [15]; 39.1% in [16]; 56.4% in [19]; 60.8% in test [17]. Besides, the growth in [18] is 53.7%.
`CN1C(=O)N(C)C2C1NN=c1s/c(=C\c3ccc(C(F)(F)F)cc3)c(=O)n12` (stereo not given): the growth is 47.7% in test [1]; 45.2% in test [2]; 41.2% in test [3]; 49.6% in test [4]; 55.5% in test [5]; 44.6% in test [6]. For the same molecule, the growth in [7] is 29.6%; in test [8] it was 18.4%; in [9], 11.7%; in [10], 37.2%; in test [11], 16.8%; in test [12], 29.1%. The growth is 49.3% in test [13]; 63.8% in [14]; 32.1% in [15]; 46.4% in test [16]; 3.49% (active) in [19]; 18.5% in [17]. In addition, the growth in test [18] was 15.4%.
